Bioassay records deposited in PubChem by ICCB-Longwood Screening Facility, Harvard Medical School.
Shown is part of a subset that was picked to be rich in hits.
Choline anaer gr: choline-fed anaerobic bacterial growth inhibition | 0.2% of 55,000 active | Gram-negative bacterium anaerobic choline minimal medium, absorbance growth; active compounds read low | calls only | AID 1963822; call rule not given here
Of the large screens only hits and unclear results are named; the others gave an inactive call.

O=C(Cc1csc2nc(-c3ccc(Cl)cc3)cn12)N1CCN(Cc2ccccc2)CC1	none
COc1ccc2c(c1)C1(CCN(S(=O)(=O)c3ccc4c(c3)OCCO4)C1)C(=O)N2C (configuration not stated)	none
O=C(Oc1ccc([N+](=O)[O-])cc1)N1CCC(C(O)(c2ccc3c(c2)OCO3)c2ccc3c(c2)OCO3)CC1	none
CN1C2CCC1CC(OC(c1ccccc1)c1ccc(Cl)cc1)C2 (configuration not stated)	Choline anaer gr active
O=C(CN1CC=C(c2cnn(-c3ccccc3)c2)CC1)N1CCN(c2ccccn2)CC1	none
Cc1ccc2[nH]cc(C(O)CN3CCCCC3)c2c1 (configuration not stated)	none
O=[N+]([O-])/C=C/c1ccc2c(c1)OCO2	none
CCCCCCCCCCCCCCCCOC[C@H](COP(=O)([O-])OCC[N+](C)(C)C)OC(C)=O	none
CCCCCCCCCCCCCCCCOC[C@@H](COP(=O)([O-])OCC[N+](C)(C)C)OC(C)=O	Choline anaer gr active
CCCCCCCCCCCCCCCC(=O)OC[C@H](COP(=O)([O-])OCC[N+](C)(C)C)OC(C)=O	none
